Shown are actives, neighbours in structure and some others; about 1.5% of the full set was active somewhere.
Sa ugtP lethal = kills S. aureus RN4220 lacking UgtP. S. aureus RN4220 ugtP deletion, OD600 growth, 16 h. growth inhibition, % (no concentration beside the values). AID 1259309. actives 0.54% (n = 330,000); in the data active = growth inhibition above about 68%
DUSP3 inh = blocks human VHR1 dual specificity phosphatase; P51452; AID 1654; recombinant VHR phosphatase, pNPP absorbance; inhibition, % at 13.3 µM; actives 0.52% (n = 290,000); in the data active = inhibition above about 50%
Target sequence (P51452 whole entry, looked up): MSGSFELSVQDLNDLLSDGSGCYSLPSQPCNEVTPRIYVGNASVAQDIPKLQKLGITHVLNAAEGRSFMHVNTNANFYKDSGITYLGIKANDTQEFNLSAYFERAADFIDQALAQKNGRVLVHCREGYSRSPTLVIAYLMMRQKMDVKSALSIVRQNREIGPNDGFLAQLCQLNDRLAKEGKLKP
PriA SSB inh = blocks PriA binding to SSB C-terminal tail. inhibition, % at 33 µM. AlphaScreen SSBct-PriA binding, biotinylated peptide. actives 0.6% (n = 430,000); in the data active = inhibition mostly above about 37%, no sharp cut-off; inactive = mostly below about 20%
RN4220 kill = S. aureus RN4220 growth inhibition; OD600, 16 h; inhibition, % (concentration not given with the values); actives 0.33% (n = 330,000); AID 1259311; in the data active = inhibition above about 85%
CCHF vOTU inh-1 = blocks the CCHF virus ovarian tumor domain protease | CCHFV vOTU protease, Pep-AMC fluorescence | inhibition, % at 11.5 µM | actives 0.55% (n = 370,000) | AID 651958
CCHF vOTU inh-2 = confirmation of CCHF virus vOTU protease inhibitors; actives 17% (n = 1,900); inhibition, % at 11.5 µM; Recombinant CCHFV vOTU, Pep-AMC fluorescence; shares compounds with CCHF vOTU inh-1
Hits are given with their value; i = inactive; nt = no result given. Cut-off read from the data, not from the text of the source, unless noted: active = inhibition above about 30%; inactive = the rest.

SMILES | Sa ugtP lethal | DUSP3 inh | PriA SSB inh | RN4220 kill | CCHF vOTU inh-1 | CCHF vOTU inh-2
CCOC(=O)c1sc(N2C(=O)C(O)=C(C(=O)c3ccco3)C2c2cccc(Cl)c2)nc1C (stereo not given) | nt | i | nt | nt | 42 | i
O=C(/C=C/c1ccc(F)cc1)c1cc(Br)ccc1O | i | i | i | i | i | nt
O=C(COc1ccc(NC(=O)c2ccccc2)cc1)c1ccccc1 | i | i | i | i | 31.2 | i
Cc1ccccc1SCC(=O)NNC(=O)c1ccccc1O | i | i | i | i | 39 | i
O=C(c1cc2c(s1)CCCC2)N1CCN(Cc2ccc3c(c2)OCO3)CC1 | i | i | i | i | i | nt
O=C1NC(=S)S/C1=C\c1cc(Cl)cc(Cl)c1O | i | nt | i | i | 30 | i
CCOc1ccc(NS(=O)(=O)c2ccc(-c3cnc(C4CC4)o3)cc2)cc1 | i | i | i | i | 30 | i
CCCCOC(=O)CSc1nc2c(c(=O)[nH]c(=O)n2C)n1C/C=C(\C)Cl | i | i | i | i | 31 | i
COc1ccc(OCc2cc(C(=O)NC3CCOCC3)no2)c2ccccc12 | i | i | i | i | 61.4 | i
Cc1ccc(S(=O)(=O)N2[C@@H](c3ccc(C(C)(C)C)cc3)C(C(=O)O)=CC[C@H]2c2ccc3c(c2)OCO3)cc1 | i | nt | i | i | 30 | i
COc1ccc(C=NNc2nnc(C)n2N)cc1OC | i | nt | i | i | nt | nt
CCOC(=O)C1(Cc2cccc(Cl)c2)CCCN(C(=O)c2ccco2)C1 (stereo not given) | i | i | i | i | i | nt
CN(C)c1ccc(C=Nc2ccc(N(C)C)cc2)cc1 | i | i | i | i | 68 | i
O=C(NCc1cccs1)NC[C@H]1CN(c2ccc(F)cc2)C(=O)O1 | nt | nt | i | nt | nt | nt
COc1cc(C(O)c2nc(-c3ccc4ccccc4c3)cs2)ccc1F (stereo not given) | nt | nt | nt | nt | i | nt
NC(=O)C1CCN(c2ccc3cccc(OCC(=O)Nc4ccc(F)cc4F)c3n2)CC1 | nt | nt | i | nt | nt | nt
COC(COC(N)=O)C1=C(N2CC2)C(=O)C(C)=C(N2CC2)C1=O (stereo not given) | nt | nt | i | nt | 32 | i
C[C@H]1CCC(=O)N([C@H](COc2ccccc2)Cc2ccccc2)CC1 | nt | i | i | nt | 31 | i
Cc1ccccc1NC(=O)COC(=O)CCc1c[nH]c2ccccc12 | i | nt | i | i | i | nt
O=C(Nc1ccc(Br)c(C(F)(F)F)c1)c1ccccc1 | i | i | i | i | i | nt
O=C(Cc1ccc(Cl)cc1)Nc1ccccc1Sc1ccccc1 | i | i | i | i | i | nt
COP(=S)(Nc1c(C(C)(C)C)cc(C(C)(C)C)cc1C(C)(C)C)c1c(C)cc(C)cc1C (stereo not given) | nt | nt | i | nt | nt | nt
O=C(NCCc1ccccc1Cl)[C@@H]1CCCN1C(=O)[C@@H](NS(=O)(=O)c1ccc(F)cc1F)C1CCCCC1 | nt | nt | nt | nt | 34 | i
c1ccc(-c2cnnc(-c3ccccn3)n2)cc1 | i | nt | i | i | i | nt
c1ccc(Cn2cc(CCOCc3ccccn3)c3ccccc32)cc1 | nt | nt | nt | nt | 32 | i
SMILES | Sa ugtP lethal | DUSP3 inh | PriA SSB inh | RN4220 kill | CCHF vOTU inh-1 | CCHF vOTU inh-2
COCCNC(=S)Nc1ccc2nsnc2c1 | nt | i | i | nt | 100 | i
C=C(C)C1CC=C(C)/C(=N/Nc2ccccc2[N+](=O)[O-])C1 (stereo not given) | nt | i | nt | nt | i | nt
CCOc1ccc2noc3c2c1C(=O)c1ccccc1-3 | nt | i | i | nt | 87 | 37
Cc1ccc(-c2nc(-c3ccccc3)no2)cc1 | i | i | i | i | i | nt
Cc1cc(NC(=O)c2cc3ccccc3o2)n(-c2nc3c(cnn3-c3ccc(F)cc3)c(=O)[nH]2)n1 | nt | nt | i | nt | nt | nt
CNC(=O)c1ccsc1N | nt | nt | i | nt | nt | nt
Cc1nnc(N/N=C/c2ccccc2F)n1N | nt | i | nt | nt | 75 | i
O=C(Oc1ccc2c(c1)OCO2)c1cc2c(s1)CCC2 | i | i | i | i | 46 | i
Cc1ccc2c(c1C)-c1c(ccc(C)c1C)C(=O)C2=O | nt | nt | i | nt | 75 | 72
Cc1cccc(OCC(=O)Nc2ccc(CN3CCOCC3)cc2)c1C | i | i | i | i | 35 | i
O=C1/C(=C/C=C/c2ccco2)SC(=S)N1c1ccc(O)cc1 | i | i | i | i | i | nt
Cc1ccc([C@@H]2CC=C(C(=O)O)[C@H](c3ccc(Br)cc3)N2S(=O)(=O)c2ccccc2C)cc1 | i | nt | i | i | 39 | i
Cc1cccnc1NC(=S)Nc1ccc(F)cc1F | i | i | i | i | i | nt
O=C(C1CC1)N1CCN(c2ccc(-c3noc(C(F)(F)F)n3)cn2)CC1 | nt | nt | i | nt | nt | nt
O=C1C=C(O)c2cccc(O)c2C1=O | nt | i | i | nt | 94 | i
CCOC(=O)[C@]12CCCC=C1N(Cc1ccc(Cl)cc1Cl)C(=O)[C@H](CC(=O)NCCc1ccccc1OC)C2 | nt | nt | nt | nt | 30 | i
Cc1ccc(C(=O)CC(=O)c2ccc(C(C)(C)C)cc2)cc1 | i | i | i | i | i | nt
C[C@@H]1CCCCO[C@@H](CN(C)C(=O)Nc2ccccc2)[C@@H](C)CN([C@H](C)CO)C(=O)c2cc(N(C)C)ccc2O1 | nt | nt | nt | nt | 31.2 | i

From PubChem
